Measurements as given in the supplement of paper PMC3724861.
The sample as a whole holds a higher share of hits than the screen did. The hit rate among all sequences tested is not known here.

Tested on: T1, Caupolican (Caup) homeodomain DNA-binding domain
T1 sequence: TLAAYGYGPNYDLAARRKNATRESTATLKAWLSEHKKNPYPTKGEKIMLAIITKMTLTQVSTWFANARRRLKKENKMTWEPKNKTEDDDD
Test: PBM E-score (8-mer, recovered from the published 9-mer minima) (E-score (dimensionless, -0.5 to 0.5)); Drosophila protein; higher = stronger relative binding preference, active = 0.31 or more
How it was run: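 An enrichment score, with higher meaning stronger, expresses relative binding preference for each short DNA word. The protein used was Caup's homeodomain DNA-binding domain (residues 214-303), produced by in vitro transcription and translation and tested at 100 nM on custom-designed protein binding microarrays. The 8-mer values were recovered from published 9-mer scores, each equal to the lower of its two constituent 8-mer scores.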

PBM E-score, inactive:
CCCCAGCG -0.312, AGTAAGAA 0.06, ATGATGAA 0.158, GATGTAAA 0.305, AGTGTATA 0.14, GATGTTAC 0.295, AGAGGTGG -0.107, ATGCGAAA 0.0128, ATTACAAA 0.259, GCCCCGGC -0.316, ACTGACCC -0.14, AGTTTTGA 0.0657, AAACACTT 0.153, TATTGTAA 0.275, CGTGTTAG 0.285, CGACATTA 0.202, AGAGTCCC -0.228, ATACACGC 0.275, ATGTTTCC 0.236, CACTCTAC 0.101, AACCACAC 0.0803, GACACATA 0.264, TAGCACAA 0.0785, GAAACCCA 0.0044, AGCCATTC -0.0817, ACCATGAA 0.0242, GTGGCTTA -0.0913, TCTGTTCA 0.0822, AATGCATA 0.0394, CATGTGTA 0.308, ACCACGTG 0.0775, CAGTGTAA 0.218, AGATACAG 0.109, CCCATAGG -0.163, AACCAGGA 0.0369, GTTCATGA 0.115, ACCCGCGT -0.0456, AGGTACTG 0.0558, TCAACGAA 0.0771, GCGAGAGA -0.0945, CTTACACA 0.201, TAATGTCA 0.258, AACTACCT 0.122, CTCTCCTC -0.078, GTAACGTA 0.198, AGTGTAAC 0.2, AGTGACGC -0.155, AACATCAG 0.231, CAATGTTA 0.269, ACTGAGTC -0.0541, AGCGGGGG -0.28, CCCATGGA 0.021, GCCTCACC -0.232, GTGTCGCA 0.176, GGTGATAA 0.0536, GACTATGA 0.0441, AACACGGA 0.31, CCCTAGAA -0.0811, ATATACTG 0.156, AAGGGGTG -0.101, AAATGTAA 0.277, AGAAAGCA 0.0369, GGGTCAAA -0.108, CGCGATCC -0.0878, CGCTAGAC -0.0864, ATTATACA 0.254, ATTGTGTA 0.283, GGGTACTA 0.152, TCATGAGA 0.0179, ACACCCTC -0.0435, CGGTTGTA 0.209, CCATCCCC -0.241, GTGTCATA 0.292, CAGCGAAC 0.0117, CAAGTAAG 0.0621, AACTATCT 0.0956, AATTAACT 0.117, ATCTTGTG 0.18, ATTCAGTC 0.00318, CACCCTAG -0.0221, GTCCCTAA -0.0722, GCCCGTCC -0.243, ATAGCTCG -0.0531, CACCTTGC 0.00581, ACTCTGCG -0.03, GATGACAA 0.308, CTGAAACC -0.0654, CGTAGTTA 0.157, AGTCAGAC -0.0283, AAGCATTG 0.102, AATGTCAC 0.303, GAACACTA 0.103, AGAACAAA 0.191, GACAGCAC 0.0877, ACGTCACG 0.0623, GTTATTTA 0.201, AGTATACT 0.163, AAAGTCGT 0.0643, ATATGTGG 0.182, AGCAAGAC 0.0516, AGCTGAGG -0.169, GACAAGAA 0.297, GCAAGTGC -0.0754, CGTTTTCC 0.0392, GCATACAC 0.208, CTCGTGTC 0.26, ATGTTGTG 0.282, AATGTTGA 0.17, GTGTAAGA 0.224, ACAGGCGT -0.013, CACAAGCA 0.15, AATATACT 0.155, CTGGCCAG -0.181, CCCGTGTA 0.25, CACATGGG -0.0556, AAGCCGGG -0.179, CGATGTTA 0.297, GTAAGGAA 0.0866, GCAAGGTA 0.0505, GAAGAACA 0.3, TATGTAGA 0.226, ATTTCTCA 0.0413, CTAGGGCC -0.235, ACCCAACT -0.0182, AACACATC 0.202, AGTTGTAA 0.279, CAAACATA 0.292, GCTAAGAC -0.0692, ATATACAG 0.186, ATGATGTG 0.0894, TAACAAGA 0.298, CCGCAGCC -0.25, CCATGCTC -0.00716, GCCATAAC 0.0397, AGGGCGTC -0.192, AATGGCTC -0.0437, GCAGTCTA 0.0232, GTAGTTCA 0.136, GAACACGC 0.254, CATCACGA 0.107, AACAACAG 0.243, GGATCGCA 0.00822, TACATAGA 0.278, AACGTACC 0.0531, CTATTTAA -0.0109, ACACAATG 0.273, ACACGGTG 0.307, CGTGTCAA 0.282, CGTACCAA 0.0356, AATTGTAA 0.209, AGGTTACC -0.0352, TAATTAAA 0.191, CACATAAA 0.121, AATGTTAG 0.253, AGGCCCAG -0.214, CTTAGACA 0.0709, CAATGTCA 0.293, AAGGGCGC -0.172, ACCGGCGA -0.156, GGACATCA 0.234, ATCATGGG -0.0312, ATGTGTGG 0.0766, ATCGTGGA -0.0656, ACTGTTCA 0.0851, TACAAAGA 0.239, CGAAGTCC -0.149, CATGACAG 0.151, CAATACAC 0.271, GCTCCATA -0.111, CGAACAAA 0.157, CAAGCTAG -0.0491, AATGTTCG 0.154, TATATATA 0.216, ATGTATTC 0.222, CCATGCAC -0.0759, TATAGAAA 0.118, GACACGAA 0.224, TCCATGCA -0.0253, ATGCGAAC 0.0459, AACATTGA 0.243, TCAAGCAA 0.0149, CCCTGCGG -0.29, GCGTAATA 0.076, GACTTACC -0.0473, AATTGTAT 0.228, CGTGTAGC 0.276

PBM E-score, active:
AGTGTACA 0.337, ATGTTGTC 0.424, GGTACAAC 0.32, ATGTAACA 0.429, ATACATAC 0.332, CTTGTCAC 0.322, GTAGACAA 0.313, ACTTGTAA 0.403, ATGTTTGA 0.327, AGCATGTA ≥ 0.413, AACATGGC 0.328, GTGTACTA 0.34, AATGTGTA 0.311, TACATCAA 0.331, AGTACACG 0.376, ACATGTTG 0.453, GTATGTAA 0.369, TGTATACA ≥ 0.356, ACATGAAT 0.336, GTATGTTA 0.321, AGGTACAT 0.389, ATGTATTA 0.373, ATGTACTA 0.398, ACATACAC 0.352, TAATGACA 0.331, ACATGCTG 0.332, AACTACAT 0.408, GTACAAGA 0.418, CATGTCGG 0.357, CATGTTTA 0.399, AACATACA 0.361, GCATGTCA 0.44, GTACACAA 0.338, ATGTTACG 0.326, CGACATGA 0.395, GGCTTGTA 0.312, ACAACAAA 0.323, ACATGAAC 0.372, ATGTTATA 0.381, AACGATGT 0.35, ATGTCGTG 0.316, ATACACAT 0.311, AACATGTC 0.424, AACACATG 0.313, AATACACG 0.343, CGTGTACC 0.35, AATACATA 0.362, AAACATGT 0.443
